The text below walks through data of PubChem BioAssay (NCI).

Common to all, as to assay: NCI-60 one-dose screen, 48 h (100 = growth as untreated, 0 = no growth, -100 = all killed)
Conditions in all cases: 10 µM unless noted

Assay [1] has as its system SR leukemia.
Assay [2] deals with RPMI-8226 leukemia.
In assay [3] the test system is OVCAR-8 ovarian.
In assay [4] the test system is OVCAR-5 ovarian.
In assay [5] the test system is OVCAR-4 ovarian.
Assay [6] concerns IGROV1 ovarian.
Assay [7] relates to HS 578T breast.
Assay [8] deals with NCI/ADR-RES ovarian.
For assay [9], the system named is T-47D breast.
Assay [10] relates to MDA-MB-435 melanoma.
In assay [11] the test system is SW-620 colon.
Assay [12] deals with MCF7 breast.
Assay [13] deals with HCT-116 colon.
The subject of assay [14] is HCC-2998 colon.
Assay [15] deals with KM12 colon.
In assay [16] the test system is OVCAR-3 ovarian.
Assay [17] has as its system BT-549 breast.
In assay [18] the test system is SK-OV-3 ovarian.

The panel holds about 83,000 compounds, 20% with a hit somewhere; the sample as a whole holds those more often.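 In brief: 96-well plates, 48 h treatment, single concentration, percent growth endpoint.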 Unmarked numbers belong to inactive results. The source made the active and inactive calls. The calls were made as follows: active = growth percent below 10; inactive = the rest.

With `CN(C)c1ccc(/C=C2/C=C(c3ccccc3)OC2=O)cc1`, the growth is 26.7% in assay [1]; 84% in assay [2]; 100% in assay [3]; 108% in [4]; 93.4% in assay [5]; 74.7% in assay [6]. Also, the growth is 101% in assay [7]; 73.1% in assay [8]; 86.9% in assay [9]; 21.7% in [10]; 95.2% in [11]; 56.6% in [12]. Further, the growth in assay [13] is 100%; in assay [14], 95%; in assay [15] it was 63.5%.

`Nc1ncnc2c1c(-c1ccc(Oc3ccccc3)cc1)nn2CC1SSCC1O` (configuration not stated): the growth in [1] was -16.2% (active); in [2], 38%; in assay [3] it was 67.7%; in assay [4], 81.4%; in assay [5] it was 67.4%; in [6] it was 15.6%. Moreover, the growth in [16] is 11.9%; in assay [7], 66.7%; in assay [8] it was 77.5%; in [9], 7.22% (active); in assay [17], 82%; in assay [10], -0.185% (active). The growth in [11] was 78.7%; in assay [12], 16%; in [13], 43.8%; in assay [14], 80.4%; in [15], 46.5%.

Take `COc1cc(C(=O)c2c(-c3ccccc3)oc3c(OC)cccc23)cc(OC)c1O`: the growth in assay [1] was 11.1%; in assay [2], 23.9%; in assay [3] it was 20.4%; in assay [4], 45.7%; in assay [5] it was 42.1%; in assay [6] it was 18.8%. In addition, the growth in assay [16] is 0.78% (active); in assay [7], 4.85% (active); in assay [8], 10.5%; in assay [9], 44%; in [10], -30.4% (active); in assay [11], 22.7%. The growth in assay [12] was 14.1%; in assay [13], 10.2%; in assay [14], -3.66% (active); in [15], 16.6%.

Turning to `CN1CCCc2cc(/C=C3/SC(=S)N(CCc4ccc(O)cc4)C3=O)ccc21`, the growth is 32.9% in assay [1]; 49.5% in [2]; 96.6% in assay [3]; 108% in [4]; 87.2% in assay [5]; 88.2% in assay [16]. For the same compound, the growth in assay [7] is 93.9%; in assay [8], 83.3%; in [9] it was 84%; in assay [17], 84.9%; in assay [10], 17.5%; in [11] it was 85%. Moreover, the growth in assay [12] is 72.2%; in assay [13], 89.3%; in assay [14] it was 106%; in assay [15] it was 48.7%.

`CCCCCCOC(=O)CC1=C(C)/C(=C/c2[nH]c(-c3ccc[nH]3)cc2OC)N=C1C`: the growth in assay [1] was -44.5% (active); in [2], -52.3% (active); in assay [3] it was -55.1% (active); in assay [4] it was -9.61% (active); in [5], -29.2% (active); in [6] it was -8.74% (active). Further, the growth is -93.9% (active) in [16]; -27% (active) in [7]; -49.4% (active) in assay [8]; -32.8% (active) in assay [9]; -33.9% (active) in assay [17]; -82.4% (active) in assay [10]. The growth in [11] was -74% (active); in [12], -24.1% (active); in assay [13] it was -79% (active); in assay [14], -47.5% (active); in [15], -51.4% (active).

As to `O=C(/C=C/C12c3ccccc3C(c3ccccc31)C1C(=O)NC(=O)C12)c1ccc(F)cc1` (configuration not stated), the growth was 0.421% (active) in [1]; -24% (active) in assay [2]; -64.2% (active) in assay [3]; 28% in assay [4]; 30.3% in [5]; -1.75% (active) in [18]. Further, the growth in assay [16] is -10.1% (active); in assay [7], 23.7%; in assay [8] it was 5.4% (active); in [9], 12.2%; in [17], 2.77% (active); in assay [11], 4.25% (active). The growth is 11.8% in [12], -18.6% (active) in assay [13], 10.9% in assay [14] and 8.33% (active) in assay [15].

For `O=C(Nc1ccc(F)cc1)Nc1ccccc1CNc1nc(Nc2ccc(OCCN3CCCC3)cc2)ncc1Cl`, the growth in assay [1] is 2.14% (active); in assay [2], -4.89% (active); in assay [3] it was 23.1%; in [4] it was 16.9%; in assay [5], -7.62% (active); in assay [18] it was 92.8%. Moreover, the growth was 74.3% in assay [7]; 44.5% in assay [8]; 100% in [9]; 84.9% in assay [17]; 16.3% in assay [10]; 27.8% in assay [11]. Also, the growth in assay [12] was 32.5%; in assay [13], 21.8%; in assay [14], 48.6%; in [15], 49.6%.

`COc1ccc2c(c1)c(-c1nonc1-c1cn(C)c3ccc(OC)cc13)cn2C`: the growth in [1] is 16.5%; in [2] it was 39.9%; in assay [3] it was 52.9%; in assay [4], 56.2%; in assay [5], 62%; in [6], 46.5%. For the same compound, the growth is 11.4% in assay [16]; 34.4% in [7]; 22.3% in assay [8]; 38.6% in assay [9]; 45.7% in assay [17]; -25.4% (active) in assay [10]. Also, the growth in [11] was 16.3%; in assay [12] it was 20.7%; in assay [13], 19.2%; in assay [14] it was 65.7%; in [15] it was 25.8%.

As for `N=c1c2c(=N)n3c(nc2nc2n1-c1ccccc1Sc1ccccc1-2)sc1cc(Cl)ccc13`, the growth in assay [1] is 25.9%; in [2], 14.5%; in [3], 26.5%; in assay [4], 92.2%; in [5], 8.65% (active); in assay [6] it was 38.7%. In addition, the growth was 7.88% (active) in [16]; 32% in [7]; 30.1% in [8]; 6.16% (active) in assay [9]; 42.2% in assay [17]; 21.1% in assay [10]. Also, the growth in assay [11] was 32.4%; in [12], -2.03% (active); in assay [13], 10.7%; in assay [14], -18.6% (active); in assay [15] it was 19.9%.
